Each structure is given as a SMILES string. Inconclusive results are not listed. Calls of active or inactive are those of the source. The calls were made as follows: active = hit-call score of the fitted dose curve at least 0.9, where 1 is the maximum; inconclusive = response in the unintended direction; inactive = score below 0.9.

Chain of human Vitamin D Receptor (VDR), VDR (gene 7421) (P11473 whole entry, looked up): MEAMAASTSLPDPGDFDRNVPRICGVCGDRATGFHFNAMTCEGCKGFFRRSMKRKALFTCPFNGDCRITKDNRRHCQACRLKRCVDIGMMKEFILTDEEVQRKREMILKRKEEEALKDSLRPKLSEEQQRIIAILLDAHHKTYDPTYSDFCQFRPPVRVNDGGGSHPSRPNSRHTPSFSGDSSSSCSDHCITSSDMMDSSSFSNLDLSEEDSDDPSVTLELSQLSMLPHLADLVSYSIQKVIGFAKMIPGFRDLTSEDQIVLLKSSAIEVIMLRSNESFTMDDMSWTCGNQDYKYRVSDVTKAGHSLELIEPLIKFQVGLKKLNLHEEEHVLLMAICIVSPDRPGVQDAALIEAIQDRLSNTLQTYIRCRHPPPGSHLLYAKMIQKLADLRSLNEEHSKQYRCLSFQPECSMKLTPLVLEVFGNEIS

The assay deals with human Vitamin D Receptor (VDR), VDR (gene 7421) (UniProt P11473). Put plainly: ATG_VDR_TRANS: Attagene TRANS-FACTORIAL HepG2 Assay for human Vitamin D Receptor (VDR) (AID 2283022). A digest of the protocol:
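Multiplexed TRANS reporter in HepG2; 24 h treatment; reporter mRNA by RT-PCR plus capillary electrophoresis; upregulation scored relative to DMSO.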
With `Cc1cc(C)n(CO)n1`, the compound was called inactive.
In the case of `C=C(C)C1CC=C(C)C(OC(C)=O)C1` (stereo not given) it was “inactive”; in that of `O=C(OCCc1ccccc1)c1ccccc1`, “inactive”.
On to `CCCc1ccc(O)c(OC)c1`, for which the call was inactive.
In the case of `c1ccc2cnccc2c1` it was “inactive”; in that of `CCCCCCCCCC[N+](C)(CCCCCCCCCC)CCC[Si](OC)(OC)OC`, “inactive”.
The entry for `CC(C)OC(=O)c1ccccc1` is “inactive”; for `CC(C=O)c1ccccc1` (stereo not given) it is “inactive”; for `O=C(Nc1ccccc1)c1cc(Cl)ccc1O` it is “inactive”.
In the case of `CC(=O)c1ccc(S(=O)(=O)NC(=O)NC2CCCCC2)cc1` it was “inactive”; in that of `CCCCc1ccc(Cl)cc1`, “inactive”.
On to `CCCCCCOc1ccc(N)cc1`, for which the compound was classed as inactive.
In the case of `CC(=O)CCC=C(C)C` it was “inactive”; in that of `CC(C)CCOCc1ccccc1`, “inactive”.
Take `COC(Cc1ccccc1)OC`: the outcome was inactive.
In the case of `C=Cc1ccc(OC(C)=O)cc1` it was “inactive”; in that of `C=CC(=O)OCCCCCCCCCC`, “inactive”.
Take `Cc1c[nH]c(=O)[nH]c1=O`: the compound was called inactive.
The entry for `COCC(=O)O` is “inactive”.
The entry for `CC1CC(=O)CC(C)(C)C1` (stereo not given) is “inactive”; for `CCCCCCCCCCCC(=O)OCC` it is “inactive”; for `COc1ccc(-c2coc3cc(O)cc(O)c3c2=O)cc1` it is “inactive”.
In the case of `CC(C)(CO)COC(=O)C(C)(C)CO` it was “inactive”.
`CC(C)(C)NC(=O)[C@H]1CC[C@H]2[C@@H]3CC[C@H]4NC(=O)C=C[C@]4(C)[C@H]3CC[C@]12C`: the compound was called inactive.
As to `CCC1COC(=O)O1` (stereo not given), the outcome was inactive.
The entry for `CC(=O)OC1CCCCC1` is “inactive”.
The entry for `CCCCCCCCCCCCc1ccc(O)cc1` is “inactive”; for `CCCCOCC(C)O` (stereo not given) it is “inactive”; for `CC(C)(CO)C(O)C(=O)NCCCO` (stereo not given) it is “inactive”.
In the case of `CCCCOCCOCCOC(C)=O`, the call was inactive.
With `Nc1ccnc(=O)[nH]1`, the compound was called inactive.
With `CC1=CC(C)C(C=O)CC1` (stereo not given), the call was inactive.
In the case of `Cc1cc(=O)[nH]c(=O)[nH]1` it was “inactive”; in that of `Nc1ccc(C(=O)OCCCOC(=O)c2ccc(N)cc2)cc1`, “inactive”.
In the case of `O=C(C=Cc1ccccc1)OCCc1ccccc1` it was “inactive”.

These data come from PubChem BioAssay (EPA / NIEHS).
